Data from PubChem BioAssay AID2717 (Broad Institute, 2010).
Out of some 300,000 compounds screened, about 3,200 (1.1%) were called active. This is one part of a sample in which actives are shown more often than they occur. Rule as the data show it: active = inhibition above about 75%; inconclusive = no clear call, values can overlap the other calls; inactive = below that; tested in HMLE shEcad cells.

assay: cancer stem cell viability inhibitors, primary screen, luminescence (AID 2717); conditions: cancer stem cell-like cells viability, at 7.5 µM, active compounds read high

| SMILES | inhibition |
| --- | --- |
| Nn1c(SCC(=O)NC2CCCc3ccccc32)nnc1C1CC1 (stereo not drawn) | -20.9% (inactive) |
| Cc1ccc(S(=O)(=O)NCC(=O)NNC(=O)c2ccc(Br)cc2)cc1C | 1.69% (inactive) |
| CN(C(=O)COC(=O)CCCc1c[nH]c2ccccc12)c1c(N)n(Cc2ccccc2)c(=O)[nH]c1=O | -11.7% (inactive) |
| Cc1cc(NC(=O)CSc2ncc(C(F)(F)F)cc2Cl)no1 | -11.1% (inactive) |
| CC(=O)N1CCN(CC(=O)Nc2ccc(SC(F)F)cc2)CC1 | 5.6% (inactive) |
| Cc1ccccc1NC(=O)CSC(=O)c1ccccc1 | -3.3% (inactive) |
| O=C(N/N=C/c1ccc(O)c2ccccc12)c1cccnc1 | 8.51% (inactive) |
| C/C(=N\NC(=S)NCc1ccccc1)c1ccc(Cl)cc1 | 41.6% (inactive) |
| C=CCCC(=O)Nc1nc(C)c(-c2csc(Nc3ccc(Cl)cc3)n2)s1 | 99% (active) |
| CC1(C)C=Cc2c(ccc3c2OC[C@@H](c2ccc(O)cc2O)C3)O1 | 90% (active) |
| CCCCn1c(N)c(N(CCOC)C(=O)CSCC(=O)Nc2cccc(C)c2)c(=O)[nH]c1=O | -17.7% (inactive) |
| CCN(c1ccccc1)S(=O)(=O)c1ccc(C(=O)Nc2ccccc2OC)cc1 | 16.8% (inactive) |
| COCCNc1cc(-c2ccccc2)nc2cc(-c3cccc(F)c3)nn12 | 85.5% (active) |
| O=C(NN=Cc1ccc(N2CCOCC2)cc1)c1cc2ccccc2cc1O | 10.1% (inactive) |
| COc1ccc(CCNc2nc3ccc(C)cc3n3cnnc23)cc1OC | -23.4% (inactive) |
| Cc1nnsc1C(=O)Nc1cccc(Cl)c1C | 4.62% (inactive) |
| CC(C)C(NC(=O)c1c(F)cccc1F)C(=O)NNC(=O)c1ccccc1 (stereo not drawn) | -4.36% (inactive) |
| COc1ccc(NC(=O)c2cc3nc(-c4ccccc4)cc(C)n3n2)cc1OC | 5.1% (inactive) |
| Cc1cccc(OCC(=O)NCC(=O)N/N=C/c2ccc(N(C)C)cc2)c1 | 4.13% (inactive) |
| Cc1ccc(N2C(=O)C3C4C=CC(CC4)C3C2=O)cc1Cl (stereo not drawn) | 51.3% (inactive) |
| COC(=O)C1CCN(C(=O)COC(=O)c2cc(S(=O)(=O)N3CCOCC3)ccc2C)CC1 | 4.55% (inactive) |
| CCN(c1ccccc1)S(=O)(=O)c1cccc(C(=O)NCc2ccccc2CN2CCOCC2)c1 | -15.2% (inactive) |
| COc1ccccc1N1CCN(C(=O)CSc2nnc(-c3ccoc3C)o2)CC1 | -0.373% (inactive) |
| C[C@@H](CN1CCC[C@H]1CN1C(N)=NC[C@@H]1Cc1ccccc1)N1C[C@@H](Cc2ccccc2)N(CCCC2CCCC2)C1=N | 1.15% (inactive) |
| CC(C)Cn1c(N)c(C(=O)NCc2cccs2)c2nc3ccccc3nc21 | 116% (active) |
| O=c1c(-c2cccc(Cl)c2)c[nH]n1-c1ccccc1 | 6.17% (inactive) |
| CC(C)=N/N=C1/NC(=O)C(Cc2ccccc2)S1 (stereo not drawn) | -16.9% (inactive) |

| SMILES | inhibition |
| --- | --- |
| Cc1cccc(N2CCN(C(=O)COCc3cc(-c4ccc5c(c4)OCO5)on3)CC2)c1C | 121% (active) |
| COc1cccc2sc3cc(NCC[C@@H]4CCCN4C)ccc3c(=O)c12 | 6.75% (inactive) |
| Cc1ccc(C2CC(=O)NC(SCC(=O)OCc3ccccc3)=C2C#N)o1 (stereo not drawn) | 61.5% (inactive) |
| CC(=O)c1ccc(OCCN2CCOCC2)cc1 | -15.6% (inactive) |
| O=C(CSc1ncnc2sccc12)NC1CCS(=O)(=O)C1 (stereo not drawn) | -16.5% (inactive) |
| Cc1nnc(N/N=C/c2ccccn2)[nH]c1=O | 121% (active) |
| Cc1cccc(N2CCN(C(=O)c3cccc(N4C(=O)C5C6C=CC(C6)C5C4=O)c3)CC2)c1C (stereo not drawn) | 26.5% (inactive) |
| O=C(COc1ccc([N+](=O)[O-])cc1Cl)Nc1ccc2[nH]c(=O)[nH]c2c1 | -8.82% (inactive) |
| COC(=O)Cc1[nH]n(-c2nc3ccccc3s2)c(=O)c1C(C)=Nc1ccc(OC)cc1 | 32.2% (inactive) |
| Cc1cccc(-n2ncc3c(=O)[nH]c(SCC(=O)Nc4cc(C)on4)nc32)c1 | -7.48% (inactive) |
| Cc1cccc(N(C)C(=O)c2cc3c(=O)[nH]c4ccc(C)cc4c3s2)c1 | 80.5% (active) |
| CCN(CC)CC(=O)c1c[nH]c2ccc(OC)cc12 | 3.22% (inactive) |
| OCCNc1nc(Nc2ccc(Cl)c(Cl)c2)nc2ccccc12 | 102% (active) |
| C[C@H]1CN([C@@H](C)CO)C(=O)Cc2cc(NC(=O)Cc3ccccc3)ccc2O[C@H]1CN(C)S(=O)(=O)c1cccs1 | -17% (inactive) |
| COc1cccc(CNC(C)C(=O)Nc2ccc(S(=O)(=O)N3CCCC3)cc2)c1 (stereo not drawn) | 10.7% (inactive) |
| Cc1cccc(C)c1NC(=O)CNC(=O)c1ccc2c(c1)OCCO2 | 14.6% (inactive) |
| CC1CCCCC1NCC(=O)Nc1ccccc1C(=O)Nc1ccccc1 (stereo not drawn) | -14.1% (inactive) |
| O=C(CSc1ccc(-c2ccc(Br)cc2)nn1)NCC1CCCO1 (stereo not drawn) | 1.96% (inactive) |
| CC(=O)c1sc(NC(=O)CCN2C(=O)C3CC=CCC3C2=O)nc1-c1ccccc1 (stereo not drawn) | -4.39% (inactive) |
| CCN(C(=O)COC(=O)CCC(=O)c1cccs1)C1CCCCC1 | -3.12% (inactive) |
| COc1cc(OC)cc(-c2nnc(N(C)C(=O)c3ccncc3)s2)c1 | -13.2% (inactive) |
| O=C(CNC(=O)c1n[nH]c2ccccc12)Nc1cc(Cl)ccc1Cl | 5.44% (inactive) |
| O=C(Nc1cc(N2CCOCC2)ncn1)NC1(C(F)(F)F)Oc2ccc(Cl)cc2O1 (stereo not drawn) | 88.5% (active) |
| COc1ccc(C(=O)NCc2ccccc2C)cc1S(=O)(=O)NC1CCCC1 | 0.604% (inactive) |
| CC1(C)C=C2[C@H]3CC[C@@H]4[C@@]5(C)CCC(=O)C(C)(C)[C@@H]5CC[C@@]4(C)[C@]3(C)CC[C@@]2(C(=O)O)CC1 | 107% (active) |
| NS(=O)(=O)c1cccc(NC(=O)COC(=O)c2cc([N+](=O)[O-])ccc2N2CCCC2)c1 | 8.24% (inactive) |
